# Experimental data reported in PubChem BioAssay (Tox21).
# Records with an inconclusive call do not appear. Activity calls are given as the source filed them. Calls follow the shape of the dose curve; as a rule, active = well fitted inhibition curve with a large enough effect in the repeat runs; inconclusive = weak or mixed curves; inactive = no such curve, though single readings can be large or run the other way.
# Biological target: Cytochrome P450 2C19 (Homo sapiens) (UniProt P33261)
# Assay: Cytochrome P450 Family 2 Subfamily C Member 19 (CYP2C19) small molecule antagonists: luciferase reporter qHTS assay (AID 1671197); also: nearly all actives have a fitted effect of over 65% in size
# Details: P450-Glo CYP2C19 enzyme, luciferin luminescence, 1 h; series mostly up to 52.9 µM
# In short: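 First, compounds are pinned into enzyme-substrate mix and held 10 min at room temperature. Second, NADPH regeneration solution is added and plates incubate 1 h at 37C. Third, detection reagent is added and luminescence read after 20 min.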
# Potency is read from the fitted curve at half-maximal effect.
# Sequence of Cytochrome P450 2C19 (Homo sapiens) (P33261 whole entry, looked up): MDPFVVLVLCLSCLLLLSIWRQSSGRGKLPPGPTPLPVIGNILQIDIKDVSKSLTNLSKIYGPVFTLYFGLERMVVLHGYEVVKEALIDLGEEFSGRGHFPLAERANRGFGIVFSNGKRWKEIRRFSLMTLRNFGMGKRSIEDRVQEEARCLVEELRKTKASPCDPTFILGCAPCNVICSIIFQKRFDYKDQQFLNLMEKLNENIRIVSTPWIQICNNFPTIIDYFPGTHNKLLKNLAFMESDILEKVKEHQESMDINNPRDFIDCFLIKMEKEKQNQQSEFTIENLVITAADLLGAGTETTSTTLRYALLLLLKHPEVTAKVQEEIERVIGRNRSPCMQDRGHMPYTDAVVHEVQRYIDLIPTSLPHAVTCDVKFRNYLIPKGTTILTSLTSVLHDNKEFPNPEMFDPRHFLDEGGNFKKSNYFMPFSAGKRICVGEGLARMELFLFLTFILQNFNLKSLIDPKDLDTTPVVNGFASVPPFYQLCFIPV
row,SMILES,Potency
1,CCCCCCCCN,inactive
2,COc1ccccc1Oc1c(NS(=O)(=O)c2ccc(C(C)(C)C)cc2)nc(-c2ncccn2)nc1OCCO,inactive
3,CN(C)CCN1C(=O)c2ccccc2N(C)c2ccccc21,inactive
4,Cc1cc(O)c(C)c(C)c1O,inactive
5,CCC(=O)C1CC(C(C)C)CC=C1C (centres undefined),35.6 µM (active)
6,OC[C@H]1O[C@@H](n2cnc3c(=S)nc[nH]c32)[C@H](O)[C@@H]1O,7.76 µM (active)
7,Nc1nc2ccc([N+](=O)[O-])cc2s1,35.6 µM (active)
8,Oc1cccc(O)c1O,70.4 µM (active)
9,CC(C)=CCC/C(C)=C/CC/C(C)=C/C(=O)OCC(=O)[C@@]1(O)CC[C@H]2[C@@H]3CCC4=CC(=O)C=C[C@]4(C)[C@H]3[C@@H](O)C[C@@]21C,7.76 µM (active)
10,C=C/C(C)=C/C/C=C(\C)CCC=C(C)C,31.7 µM (active)
11,O=C(CCc1ccc(O)cc1)c1c(O)cc(O)cc1O,40.8 µM (active)
12,CO[C@]1(NC(=O)CSC(F)F)C(=O)N2C(C(=O)O)=C(CSc3nnnn3CCO)CO[C@H]21,inactive
13,CCC(C)(C)OC,inactive
14,CCOc1cccc(-n2cc(C(=O)N3CCN(c4cc(C(=O)O)c5ccccc5c4)CC3)nc2-c2ccc(C)cc2)c1,53.8 µM (active)
15,CCCCCCCCCI,inactive
16,CN1C(=O)c2ccccc2C1=O,79.6 µM (active)

# Biological target: Cytochrome P450 2C9 (Homo sapiens) (UniProt P11712)
# Sequence (P11712 whole entry, looked up): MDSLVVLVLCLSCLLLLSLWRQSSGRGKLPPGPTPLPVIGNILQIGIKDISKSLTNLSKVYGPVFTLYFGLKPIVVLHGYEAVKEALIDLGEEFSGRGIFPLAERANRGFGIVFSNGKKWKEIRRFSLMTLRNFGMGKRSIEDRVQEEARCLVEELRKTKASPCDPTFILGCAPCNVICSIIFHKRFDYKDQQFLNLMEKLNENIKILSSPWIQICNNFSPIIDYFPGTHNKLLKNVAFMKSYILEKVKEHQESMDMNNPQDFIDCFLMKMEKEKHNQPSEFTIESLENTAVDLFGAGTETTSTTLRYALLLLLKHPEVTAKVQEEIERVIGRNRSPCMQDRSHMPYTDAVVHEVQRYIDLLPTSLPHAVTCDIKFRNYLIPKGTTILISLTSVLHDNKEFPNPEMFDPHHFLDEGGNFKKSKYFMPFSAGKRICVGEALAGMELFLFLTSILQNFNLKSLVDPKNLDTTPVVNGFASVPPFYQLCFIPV
# Assay: Cytochrome P450 Family 2 Subfamily C Member 9 (CYP2C9) small molecule antagonists: luciferase reporter qHTS assay (AID 1671198); also: nearly all actives have a fitted effect of over 50% in size
# Details: P450-Glo CYP2C9 enzyme assay, luciferin luminescence; series mostly up to 115 µM
# In short: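 CYP2C9 activity was measured with a P450-Glo proluciferin substrate. Enzyme–substrate mix was held with compound for 10 min at room temperature, then NADPH regeneration solution was added for 1 h at 37C. Luciferin product was read as luminescence.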
row,SMILES,Potency
1,CCCCCCCCN,inactive
2,Clc1cc(Cl)nc(Cl)n1,inactive
3,C1C[C@@H]2[C@H]3CC[C@H](C3)[C@@H]2C1,inactive
4,CN(C)CCN1C(=O)c2ccccc2N(C)c2ccccc21,inactive
5,O=C(O)CCCCCCCCCCCBr,inactive
6,Cc1[nH]cnc1CN1CCc2c(c3ccccc3n2C)C1=O,2.19 µM (active)
7,OC[C@H]1O[C@@H](n2cnc3c(=S)nc[nH]c32)[C@H](O)[C@@H]1O,13.8 µM (active)
8,CC1CC(OC(=O)C(O)c2ccccc2)CC(C)(C)N1C (centres undefined),inactive
9,CC(C)=CCC/C(C)=C/CC/C(C)=C/C(=O)OCC(=O)[C@@]1(O)CC[C@H]2[C@@H]3CCC4=CC(=O)C=C[C@]4(C)[C@H]3[C@@H](O)C[C@@]21C,3.89 µM (active)
10,CC(=O)OCCN(CCOC(C)=O)c1ccc(N=Nc2ccc([N+](=O)[O-])cc2C#N)cc1,15.9 µM (active)
11,CC1(C)O[C@@H]2C[C@H]3[C@@H]4C[C@H](F)C5=CC(=O)C=C[C@]5(C)[C@H]4[C@@H](O)C[C@]3(C)[C@]2(C(=O)CO)O1,inactive
12,C=C/C(C)=C/C/C=C(\C)CCC=C(C)C,31.7 µM (active)
13,OC1(c2ccccc2)CCNCC1,inactive
14,O=C(CCc1ccc(O)cc1)c1c(O)cc(O)cc1O,20.5 µM (active)
15,CC(C)(O)c1ccc(CNC(=O)c2cccnc2Oc2ccc3nonc3c2)cc1,25.2 µM (active)
16,O=C1c2ccccc2C(=O)c2c(O)c(O)cc(O)c21,63.3 µM (active)
17,CO[C@]1(NC(=O)CSC(F)F)C(=O)N2C(C(=O)O)=C(CSc3nnnn3CCO)CO[C@H]21,inactive
18,CCC(C)(C)OC,inactive
19,CCOc1cccc(-n2cc(C(=O)N3CCN(c4cc(C(=O)O)c5ccccc5c4)CC3)nc2-c2ccc(C)cc2)c1,67.7 µM (active)
20,CCCCCC[C@@H](O)C/C=C\CCCCCCCC(=O)OCC(O)CO (some centres undefined),11.2 µM (active)
21,CN1C(=O)c2ccccc2C1=O,10 µM (active)

# Biological target: Cytochrome P450 1A2 (Homo sapiens) (UniProt P05177)
# Sequence (P05177 whole entry, looked up): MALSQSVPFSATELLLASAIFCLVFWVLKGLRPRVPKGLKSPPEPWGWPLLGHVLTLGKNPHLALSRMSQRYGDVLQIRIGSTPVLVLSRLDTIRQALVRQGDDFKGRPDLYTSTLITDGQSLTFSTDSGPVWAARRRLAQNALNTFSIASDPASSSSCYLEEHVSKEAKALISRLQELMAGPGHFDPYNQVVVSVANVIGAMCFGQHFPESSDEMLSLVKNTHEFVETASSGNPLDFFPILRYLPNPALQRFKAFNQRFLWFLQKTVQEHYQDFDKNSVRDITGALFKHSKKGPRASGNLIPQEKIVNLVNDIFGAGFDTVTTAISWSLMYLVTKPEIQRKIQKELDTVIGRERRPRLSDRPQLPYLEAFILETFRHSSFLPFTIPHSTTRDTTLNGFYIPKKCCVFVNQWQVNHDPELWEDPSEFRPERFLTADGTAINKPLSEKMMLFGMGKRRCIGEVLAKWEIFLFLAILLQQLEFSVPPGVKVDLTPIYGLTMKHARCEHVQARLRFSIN
# Assay: Cytochrome P450 Family 1 Subfamily A Member 2 (CYP1A2) small molecule antagonists: luciferase reporter qHTS assay (AID 1671199); also: nearly all actives have a fitted effect of over 50% in size
# Details: P450-Glo CYP1A2 enzyme, luciferin luminescence, 1 h; series mostly up to 53 µM
# In short: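 Luminescence readout (relative luminescence units) after luciferin detection reagent, 20 min RT. Preceded by 1 h room-temperature CYP1A2 reaction with NADPH regeneration solution following 10 min compound preincubation with enzyme and proluciferin substrate. Furafylline positive control.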
row,SMILES,Potency
1,CCCCCCCCN,inactive
2,Clc1cc(Cl)nc(Cl)n1,36 µM (active)
3,COc1ccccc1Oc1c(NS(=O)(=O)c2ccc(C(C)(C)C)cc2)nc(-c2ncccn2)nc1OCCO,inactive
4,O=C(O)CCCCCCCCCCCBr,inactive
5,Cc1[nH]cnc1CN1CCc2c(c3ccccc3n2C)C1=O,0.812 µM (active)
6,Cc1cc(O)c(C)c(C)c1O,15.5 µM (active)
7,CCC(=O)C1CC(C(C)C)CC=C1C (centres undefined),63.3 µM (active)
8,CN1C[C@H](C(=O)N[C@]2(C)O[C@@]3(O)[C@@H]4CCCN4C(=O)[C@H](Cc4ccccc4)N3C2=O)C[C@@H]2c3cccc4[nH]cc(c34)C[C@H]21,inactive
9,CC1(C)O[C@@H]2C[C@H]3[C@@H]4C[C@H](F)C5=CC(=O)C=C[C@]5(C)[C@H]4[C@@H](O)C[C@]3(C)[C@]2(C(=O)CO)O1,inactive
10,OC1(c2ccccc2)CCNCC1,inactive
11,O=C(CCc1ccc(O)cc1)c1c(O)cc(O)cc1O,36.4 µM (active)
12,O=C1c2ccccc2C(=O)c2c(O)c(O)cc(O)c21,35.6 µM (active)
13,CO[C@]1(NC(=O)CSC(F)F)C(=O)N2C(C(=O)O)=C(CSc3nnnn3CCO)CO[C@H]21,inactive
14,CC/C=C1/OC(=O)c2ccccc21,5.51 µM (active)
15,CCOc1cccc(-n2cc(C(=O)N3CCN(c4cc(C(=O)O)c5ccccc5c4)CC3)nc2-c2ccc(C)cc2)c1,inactive
16,CCCCCCCCCI,inactive
17,CN1C(=O)c2ccccc2C1=O,24.5 µM (active)
